# Screens as filed in PubChem.
# Shown are actives, neighbours in structure and some others; about 7.4% of the full set was active somewhere.
# Rab9 prom act: qHTS Assay for Rab9 Promoter Activators; Huh7 Rab9 promoter-luciferase reporter, luminescence, 24 h; Potency, µM (top dose mostly 9.22 µM), for the others: at the highest dose activation, negative = inhibition, most hits filed as activators; 2.8% of 320,000 active; note: % of control where 0% means no effect; nearly all actives have a fitted effect of over 60% in size
#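 Measured in stably transfected Huh7 cells bearing a Rab9 promoter–luciferase construct: 24 h compound treatment at 37 °C, followed by luminescence detection.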
# NPC1 prom act: qHTS Assay for NPC1 Promoter Activators; Huh7 NPC1 promoter luciferase reporter, 24 h; Potency, µM (titrated, usually from 9.22 µM), for inactives: at the top dose activation, hits mostly activators; 2.4% of 320,000 active; note: % of control where 0% means no effect; nearly all actives have a fitted effect of over 60% in size
#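 Luciferase expression driven by the NPC1 promoter was measured in stably transfected Huh7 cells after a 24 h compound incubation, using a luciferase reagent and a luminescence read.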
# FLuc modulator: qHTS profiling assay for firefly luciferase inhibitor/activator using purifed enzyme and Km concentrations of substrates (counterscreen for miR-21 project). purified FLuc, Km substrates, luminescence inhibition. Potency, µM (highest dose often 57.5 µM), for the others: at the top dose activity change, negative = inhibition, hits mostly inhibitors. AID 588342, 2011. 6.9% of 360,000 active. Luciferin 4-monooxygenase (Photinus pyralis), P08659;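 note: plate controls were vehicle for no effect and reference inhibitor for full effect; nearly all actives have a fitted effect of over 55% in size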
# Target sequence (P08659 whole entry, looked up): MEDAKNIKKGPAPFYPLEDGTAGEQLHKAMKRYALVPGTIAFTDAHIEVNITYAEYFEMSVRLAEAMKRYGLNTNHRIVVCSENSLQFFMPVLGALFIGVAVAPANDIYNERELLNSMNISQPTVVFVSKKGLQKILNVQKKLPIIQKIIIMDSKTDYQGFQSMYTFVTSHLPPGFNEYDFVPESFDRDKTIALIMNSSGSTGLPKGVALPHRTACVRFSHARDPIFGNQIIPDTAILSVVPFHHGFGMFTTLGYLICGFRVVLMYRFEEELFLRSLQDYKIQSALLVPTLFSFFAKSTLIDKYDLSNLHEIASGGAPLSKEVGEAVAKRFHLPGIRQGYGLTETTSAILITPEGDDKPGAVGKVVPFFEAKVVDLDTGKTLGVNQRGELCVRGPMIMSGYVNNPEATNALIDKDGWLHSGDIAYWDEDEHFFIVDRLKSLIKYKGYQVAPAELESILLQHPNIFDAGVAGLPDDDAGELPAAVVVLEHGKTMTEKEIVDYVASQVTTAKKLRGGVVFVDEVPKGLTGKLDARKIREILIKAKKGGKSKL
#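 Biochemical qHTS of compounds, final roughly 60 µM downward over six points, against 10 nM purified firefly luciferase using Km concentrations of substrates (10 uM D-luciferin, 10 uM ATP) in Tris acetate pH 7.5 buffer; luminescence output.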
# ELG1 genotoxic: qHTS screen for small molecules that induce genotoxicity in human embryonic kidney (HEK293T) cells expressing luciferase-tagged ELG1; HEK293T ELG1-luciferase reporter, luminescence, 16 h; Potency, µM (titrated, usually from 46 µM), for inactives: at the top dose activity change, positive = activation, actives largely listed as activators; 1.3% of 330,000 active; AID 504466, 2011; note: % of control where 0% means no effect; nearly all actives have a fitted effect of over 60% in size
#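 Genotoxic stress is detected as increased luminescence from luciferase-tagged ELG1 in HEK293T cells, measured with ONE-Glo after a 16 hr treatment at 37 °C.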
# SMN2 splice up: qHTS Assay for Enhancers of SMN2 Splice Variant Expression | HEK293 SMN2-luciferase splicing reporter, luminescence, 30-36 h | Potency, µM (doses to about 46.1 µM), for the others: at the highest dose activity change, positive = activation, most hits filed as activators | 2.8% of 210,000 active | AID 1458, 2008; note: % of control where 0% means no effect; nearly all actives have a fitted effect of over 55% in size
#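 qHTS luciferase splicing reporter: luminescence rises when SMN2 exon 7 is included in transfected HEK293 cells. Compound exposure lasted 30-36 h at 37C, with 4.5 mM final sodium butyrate as control, followed by a ONE-Glo read.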
# Numbers without * were called inactive; ? = inconclusive; . = not tested or not shown; [ ] = another dose, or the depositor's remark. Calls come from the whole dose curve; as a rule, active = well fitted curve in the direction sought with a large enough effect; inconclusive = small, poorly fitted or top-dose-only effect, or another doubt; inactive = no such curve, though single readings can be large; an effect the other way counts as inactive or inconclusive. Potency is the fitted concentration of half-maximal effect.
SMILES,Rab9 prom act,NPC1 prom act,FLuc modulator,ELG1 genotoxic,SMN2 splice up
CC1Cc2cc(S(=O)(=O)CCC(=O)Nc3ccc(F)cc3)ccc2N1C(=O)C1CC1 (stereo not given),.,.,0%,.,.
COc1ccc(C(=O)Nc2nnc(C(F)(F)F)s2)cc1,2.5µM*,1.8µM*,5.4µM*,?,5µM*
CC(C)(C)OC(=O)N/N=C\c1cccnc1,?,21%,11µM*,-13%,.
CCOC(=O)c1ccc(COC(=O)c2nonc2N)cc1,2%,1%,15µM*,0%,-13%
C/C(=N/OC(=O)C1CC12CCC2)c1ccc(Br)cc1 (stereo not given),2%,-1%,6.7µM*,-4%,15%
COC(=O)c1ccc(-c2ccc(Cl)cc2)nc1C,1.4µM*,1.6µM*,1.3µM*,8.2µM*,5µM*
CCNC(=S)Nc1cccc(NC(=O)c2ccccc2O)c1,8%,4%,?,0%,.
COc1ccccc1CNC(=O)CN1C(=O)CSc2c1c(C)nn2-c1ccccc1,.,.,2%,.,.
Cn1c(/C(C#N)=C/Nc2ccccn2)nc2ccccc21,23%,13%,?,2%,.
CCN(CC)C(=O)CSc1ncnc2sc(-c3ccccc3)cc12,2.8µM*,?,11µM*,?,-10%
CCCNC(=O)c1cc(Cl)c(NC(=O)C2=CSCCO2)cc1OC,?,?,19µM*,17%,.
CCOC(=O)CNc1ccc(OC(F)(F)F)cc1,-13%,-4%,-11%,-2%,.
CCOc1ccc(S(=O)(=O)N(C)c2ccc(OCC(=O)Nc3nccs3)cc2)cc1,-1%,-2%,4%,-13%,-15%
CCOc1ccc(-c2ccc(SCC)nn2)cc1,0.63µM*,0.71µM*,1.2µM*,1.2µM*,4.5µM*
C/C(=N\NC(=O)c1nc2ccccn2c1C)c1cc2ccccc2o1,3%,-2%,-3%,-6%,11%
CCCCCc1ccc(-c2cn(CC3CCCCC3)nn2)cc1,2µM*,?,-1%,0%,.
O=[N+]([O-])c1cc(Br)c(OCc2nnc(-c3ccccc3)o2)c(Br)c1,3%,0%,?,-7%,-9%
COc1cccc(NC(=O)CNC(=O)c2ccccc2)c1,25%,18%,-21%,?,22%
O=C(Nc1cc(Cl)ccc1O)c1cc(-c2ccc3c(c2)OCO3)on1,.,.,-16%,.,?
COC(=O)C1C(=O)c2c([nH]c(C(=O)OC3CCCC3C)c2C)CC1C (stereo not given),1.4µM*,1.6µM*,2.4µM*,4.6µM*,11µM*
O=C(NCCn1ccc2ccccc21)c1cccc([N+](=O)[O-])c1,-9%,1%,-4%,-1%,-5%
COc1cccc(/C=C2\SC(=S)N(CCCC(=O)N3CCCC3)C2=O)c1,-17%,-12%,17µM*,-7%,.
CCN(CC)C(=O)c1ccc(Nc2nnc(-c3ccc(C)c(S(=O)(=O)NC)c3)c3ccccc23)cc1,.,.,-17%,.,-32%
COc1ccc(-c2nn3c(-c4ccc(C)cc4)nnc3c3ccccc23)cc1,.,.,0%,.,3%
CCc1ccc(NC(=O)N(Cc2c[nH]c3ccccc23)C2CCCCC2)cc1,.,.,-2%,.,9%
SMILES,Rab9 prom act,NPC1 prom act,FLuc modulator,ELG1 genotoxic,SMN2 splice up
Cc1ccc(S(=O)(=O)NCc2ccccc2)cc1C(=O)N1CCCC(C(F)(F)F)C1 (stereo not given),-1%,-13%,-1%,-11%,.
Cc1ccc2nc(-c3ccc(Cl)c(NC(=O)COc4cccc(C)c4C)c3)oc2c1,.,.,4.8µM*,.,?
Cc1ccc(-c2cn3nc(C)c(C)nc3n2)cc1,0.18µM*,?,0.67µM*,?,0.5µM*
Cc1ccc(C(=O)COC(=O)c2n[nH]c(=O)c3ccccc23)cc1,2%,-3%,6µM*,0%,5%
CCCCN(C)CCNC(=O)c1cc2cc3ccc(OC)cc3nc2o1,-15%,-3%,0%,-2%,.
OCC1CCCCN1CC(O)COC(c1ccc(F)cc1)c1ccc(F)cc1 (stereo not given),-6%,-1%,0%,-3%,.
Cc1ccc(C(=O)/C=C/c2cn(CC(O)CN3CCOCC3)c3ccccc23)cc1 (stereo not given),15%,7%,?,-1%,-25%
COC(=O)c1ccc(NC(=O)C(=O)c2cn(CC(=O)N3CCOCC3)c3ccccc23)cc1,-3%,-1%,-12%,11%,.
Cc1c(C(=O)OCCOc2ccccc2)[nH]c2c1C(=O)CC(c1ccccc1)C2 (stereo not given),.,.,4%,.,-19%
N#Cc1c(N2C(=O)Nc3ccccc3N2O)sc2c1CCCC2,8%,18%,13µM*,11%,-7%
COc1ccccc1N(CC(=O)N/N=C(\C)c1ccc(F)cc1)S(=O)(=O)c1ccccc1,-8%,1%,-1%,6%,.
Cc1ccc(C(=O)N/N=C/c2ccc(-c3cccc(Cl)c3)o2)cn1,-1%,-6%,?,-6%,.
CCCc1cc(C(=O)Nc2cc(OC)ccc2OC)cs1,1%,-5%,19µM*,7%,.
CNC(=S)N1N=C2c3ccccc3CCC2C1c1ccccc1Cl (stereo not given),-6%,-6%,-4%,-3%,.
O=C1NC(=O)/C(=C\c2ccc(Cl)nc2)S1,?,?,15µM*,?,.
CCc1ccc(NCc2cc3ccc(OC)cc3n(CC(=O)Nc3ccc(C)c(Cl)c3)c2=O)cc1,.,.,4%,.,.
O=C(Nc1ccc(F)c(Cl)c1)c1cc(S(=O)(=O)N2CCCc3ccccc32)ccc1F,.,.,12µM*,.,.
CCn1c(SCC(=O)N/N=C/c2ccc(OC)c(OC)c2)nc2ccccc21,-2%,1%,17µM*,6%,4%
COc1ccccc1OCCNC(=O)c1cccc(S(=O)(=O)NCc2ccccc2)c1,-7%,-3%,-1%,0%,.
Cc1cccnc1Nc1nc(-c2ccc(O)c(O)c2)cs1,?,1%,17µM*,5.2µM*,3%
CCOC(=O)C1CCN(C(=O)CCc2c(C)nc3cc(-c4ccccc4)nn3c2C)CC1,3%,-4%,?,-4%,-17%
CC(C)(C)c1cc(-c2nc(N)nc(N)n2)cc(C(C)(C)C)c1,-1%,0%,-16%,0%,-2%
CCOC(=O)c1snc(C(=O)NC2CCCCC2)c1N,3.5µM*,?,13µM*,8.2µM*,.
CC(C)[C@@H](C(=O)O)N1C(=O)c2ccccc2C1=O,.,.,.,.,-11%[9.22 µM]
CC(C)Sc1nc(N)c2c3c(sc2n1)CN(C)CC3,?,?,24µM*,?,11µM*
COc1ccccc1C(=O)Nc1ccc(S(=O)(=O)N2CCCCC2)cc1,2%,0%,-2%,-5%,.
CCCCCCCCCCCCCCC[C@@H](O)[C@H](CO)NC(=O)CCCCCCC,.,.,.,.,5%
O=C(CCC(=O)N1CCN(S(=O)(=O)c2ccccc2Cl)CC1)c1ccccc1,7%,-1%,0%,-4%,.
